Records with an inconclusive call do not appear. Where a call stands in place of a potency, no number is given. Calls of active or inactive are those of the source. Calls come from the whole dose curve; as a rule, active = well fitted cell-killing curve with a large enough effect in the repeat runs; inconclusive = weak or mixed curves, or effect the other way; inactive = flat fitted curve, though single readings scatter.
Potency is the fitted concentration of half-maximal effect.

The assay can be described thus: qHTS RealTime-Glo MT Cell Viability Assay in HepG2 cells - 0 hour (AID 1224889). Note: nearly all actives have a fitted effect of over 50% in size. To be noted: RealTime-Glo luminescence; series mostly up to 76.8 µM. The source says:
U.S. Tox21 Program National Center for Advancing Translational Sciences [NCATS] NIH Chemical Genomics Center [NCGC] U.S. Environmental Protection Agency [EPA] National Institutes of Environmental Health Sciences [NIEHS] National Toxicology Program [NTP] U.S. Food and Drug Administration [FDA] Tox21 Assay Overview: Measure of cell viability is critical in the cell-base assay. Analysis of cell viability is necessary for the characterization of cell responses to cytotoxic drugs and environmental stress. A RealTime-Glo MT Cell Viability Assay to monitor cell viability in real time of continues cell culture during 40 hours of compound treatment was used to screen Tox21 10K library compounds in HepG2 cells. The RealTime-Glo MT Cell Viability Assay is a nonlytic, homogeneous, bioluminescent method to measure cell viability in real time using a simple, plate-based method. The assay involves adding NanoLuc luciferase and a cell-permeant prosubstrate to cells in culture. Viable cells reduce the proprietary prosubstrate to generate a substrate for NanoLuc luciferase. This substrate diffuses from cells into the surrounding culture medium, where it is rapidly used by the NanoLuc Enzyme to produce a luminescent signal. The signal correlates with the number of viable cells, making the assay well suited for cytotoxicity studies.
Tox21 Assay Protocol Summary: The mixture of HepG2 cell suspension and reagents were dispensed at 600cells/6 ul/well in 1536-well tissue culture treated black solid bottom plates using a Multidrop dispenser. After the assay plates were incubated at a 37 C/5% CO2 incubator for 5 hours, 23 nL of compounds dissolved in DMSO, positive and negative controls was transferred to the assay plate by a pintool work station. The plates were incubated at 37 C for 40 hours. The luminescence intensity were measured at 0h, 8h, 16h, 24h, 32h and 40h time points using ViewLux plate reader during compound treatment.
On the technique in general: In qHTS, concentration-response curves come from the screen itself.
As for `COc1ccccc1N=Nc1c(S(=O)(=O)O)cc2cc(S(=O)(=O)O)cc(NC(C)=O)c2c1O`, the Potency result was “inactive”.

For the compound `c1cnc2c(n1)CCCC2`, the Potency entry was “inactive”. Consider `CC(=O)[C@H]1CC[C@H]2[C@@H]3C=CC4=CC(=O)CC[C@@]4(C)[C@@H]3CC[C@]12C`, for which the Potency result is “inactive”. As for `Cc1ccc(S)cc1`, the entry is “inactive”. As for `CC(=O)OCC(=O)[C@@]12OC(C)(C)O[C@@H]1C[C@H]1[C@@H]3C[C@H](F)C4=CC(=O)C=C[C@]4(C)[C@@]3(F)[C@@H](O)C[C@@]12C`, the Potency was 2.68 µM (active). For `CCOC(=N)CC(=O)OCC`, the Potency entry is “inactive”. As for `NC(=O)Cn1c(=O)cc(CCN2CCN(c3nccc4sccc34)CC2)c2ccc(F)cc21`, the figure is 13.8 µM (active); as for `CC(C)c1nnc2ccc(-c3ocnc3-c3cc(F)ccc3F)cn12`, “inactive”. As for `CCCC1C(CC)=CC(CC)=CN1c1ccccc1` (stereo not given), the entry is “inactive”; as for `CNC(=S)NC`, “inactive”. In the case of `Cc1cc(OI)c(C(C)C)cc1-c1cc(C(C)C)c(OI)cc1C`, the Potency result was “inactive”. For the compound `CO[Si](C)(OC)OC`, the Potency result is “inactive”. As for `Fc1c(F)c(F)c(Br)c(F)c1F`, the entry is “inactive”; as for `CC#N`, “inactive”; as for `CC(C)(O)c1ccccc1CC[C@@H](SCC1(CC(=O)O)CC1)c1cccc(/C=C/c2ccc3ccc(Cl)cc3n2)c1`, “inactive”. Take `Cc1c(C(=O)NN2CCCCC2)nn(-c2ccc(Cl)cc2Cl)c1-c1ccc(Cl)cc1`: the Potency entry is “inactive”.

Turning to `Cc1ccccc1N1C(=O)c2cc(S(N)(=O)=O)c(Cl)cc2NC1C` (stereo not given), the Potency result is “inactive”. As for `COCCOC`, the entry is “inactive”; as for `CC(C)C(=O)O`, “inactive”; as for `CO/N=C1\CN(c2nc3c(cc2F)c(=O)c(C(=O)O)cn3C2CC2)CC1CN` (stereo not given), “inactive”.

`CC(C)OCC1CO1` (stereo not given): the Potency entry was “inactive”. As for `CCCCC(CC)CNCC(CC)CCCC` (stereo not given), the Potency entry was “inactive”. For the compound `NC(=O)N(O)[C@@H]1COc2cc(OCc3ccccc3)ccc21`, the Potency result was “inactive”. As to `O=C(N/N=C/c1ccc([N+](=O)[O-])o1)c1ccc(O)cc1`, the Potency result is “inactive”.

Consider `C(=C\c1ccccc1)/CN1CCN(C(c2ccccc2)c2ccccc2)CC1`, for which the Potency entry is “inactive”. As for `CCC(=O)OC/C=C/c1ccccc1`, the entry is “inactive”; as for `CO[C@H]1O[C@H](CO)[C@@H](O)[C@H](O)[C@H]1O`, “inactive”.

With `O=C(O)Cc1ccc(-c2ccccc2)cc1`, the Potency result was “inactive”. As to `C1COCO1`, the Potency entry is “inactive”. Next, `C/C=C(\C)C(=O)OCCC(C)CCC=C(C)C` (stereo not given): “inactive”; `CC(=N\O)/C(C)=N/O`: “inactive”; `CC(CCc1ccc2c(c1)OCO2)NN` (stereo not given): “inactive”.

In the case of `OCCSc1ccccc1`, the Potency entry was “inactive”.

Regarding `Cc1occc1C(=O)Nc1ccc(C(=O)N2CCC(F)(F)/C(=C\C(=O)N3CCC(N4CCCCC4)CC3)c3ccccc32)cc1`, the Potency entry is “inactive”. Consider `O=C(Nc1ccc([N+](=O)[O-])cc1)Nc1ccc([N+](=O)[O-])cc1`, for which the Potency result is “inactive”. As for `CCCCCCCCCCCCCCC[C@H](O)[C@@H](N)CO`, the entry is “inactive”; as for `Cc1cc2nc3ccc(=[N+](C)C)cc-3sc2cc1N`, “inactive”; as for `CCCCCCOC(=O)CCCCCCCC(=O)OCCCCCC`, “inactive”. Next, `O=C(O)c1snc(Cl)c1Cl`: “inactive”; `CC(C)=CC=O`: “inactive”.

Values taken from PubChem BioAssay (Tox21).
